In the library only some 4.7% were active in any assay of this set; here they are far more common.
ADAM10 inh: ADAM10 inhibition, QFRET primary screen. O14672. recombinant ADAM10, EDANS/DABCYL FRET peptide cleavage, 3 h. inhibition, % at 7 µM. 0.62% of 370,000 active. AID 720582;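 active = inhibition above a per-campaign cutoff equal to the mean of compounds falling between control-based bounds plus 3 SD, cut at about 20% in these data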
KLK7 zymogen act: activates the human kallikrein-7 zymogen | purified proKLK7, EDANS-DABCYL substrate fluorescence; 100% is mature enzyme control, 0% vehicle | activation, % at 7 µM | 0.9% of 370,000 active;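 active = activation above the mean of all tested compounds plus 3 SD, computed per campaign excluding outliers beyond control limits, cut at about 13% in these data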
MPTP block: blocks calcium-induced mitochondrial swelling; isolated mouse mitochondria, Ca2+ swelling absorbance, 30 min; inhibition, % at 10 µM; 1.4% of 360,000 active; AID 602449;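 active = inhibition of 50% or more, scaled per plate between neutral and stimulator controls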
DSG3 Ab inh: human desmoglein-3 autoantibody binding inhibition. P32926. DSG3-coupled beads, scFv-anti-DSG3-GFP binding, flow cytometry; active compounds read low. binding (percent of control), % at 10 µM. 0.48% of 310,000 active. AID 588358;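 active = binding more than 3 SD below its plate's average and above zero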;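 note: hits lower antibody fragment binding to DSG3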
rCAG binder: molecules binding r(CAG) RNA repeats; inhibition, % at 3 µM; 1.3% of 370,000 active; r(CAG) RNA repeat, TO-PRO-1 dye displacement fluorescence;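 active = inhibition above the plate cutoff, the mean of all test compounds on that plate plus 3 SD, cut at about 35% in these data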;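 note: higher means more dye released from RNA so lower well fluorescence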
ADAM17 inh: inhibitors of human ADAM17. recombinant ADAM17, EDANS/DABCYL FRET peptide cleavage. inhibition, % at 6.95 µM. 0.83% of 370,000 active. AID 720648;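 active = inhibition above the mean of compounds lying between control limits plus 3 SD, set per campaign, cut at about 8.5% in these data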
rCAG bind conf: r(CAG) RNA repeat binding, confirmation. TO-PRO-1 dye displacement fluorescence. 70% of 4,300 active. AID 652065. shares compounds with rCAG binder. inhibition, % at 3 µM;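 active = inhibition above a per-plate cutoff, the mean inhibition of sample wells plus 3 SD, cut at about 35% in these data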;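 note: loss of TO-PRO-1 fluorescence as compound displaces dye from 1x1 AA loop RNA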
DNA CAG counter: disrupts DNA CAG TO-PRO-1 complex, flagging rCAG hits; shares compounds with rCAG binder; d(CAG) DNA oligo TO-PRO-1 dye displacement, fluorescence; inhibition, % at 3 µM; 94% of 4,300 active;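 active = inhibition above its plate's cutoff, the mean test-well inhibition plus 3 SD, cut at about 4.8% in these data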;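 note: hits displace the dye from DNA and so lower well fluorescence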
KLK7 act conf: proKLK7 activation, confirmation; shares compounds with KLK7 zymogen act; 68% of 3,200 active; purified proKLK7, EDANS-DABCYL substrate fluorescence; scaled: vehicle 0, mature enzyme 100; AID 686949; activation, % at 7 µM;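 active = activation, as change over the incubation, above the mean of all tested compounds plus 3 SD, cut at about 13% in these data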
EDANS interfere: optically interferes with EDANS-DABCYL signal, flagging KLK7 hits; shares compounds with KLK7 zymogen act; EDANS-DABCYL substrate fluorescence interference, no enzyme, 4 h; solvent 0%, active enzyme control 100%; activation, % at 7 µM; 80% of 3,200 active; AID 686952;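 active = activation above the all-compound mean plus 3 SD, ignoring values outside control-based bounds, cut at about 4.8% in these data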;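 note: value is the 4 h activation minus the activation read at time zero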
Of the large screens only hits and unclear results are named; the others gave an inactive call (follow-up assays come after a bar, where shown).

COc1ccc(C(SCC(NC(=O)OCc2ccccc2)C(=O)O)c2ccc(OC)cc2)cc1 (configuration not stated)	rCAG binder 53 | rCAG bind conf 53 | DNA CAG counter 14
O=C(c1ccc2c3c(cccc13)CC2)C1CCCN(CC2CC2)C1 (configuration not stated)	KLK7 zymogen act 43 | KLK7 act conf inactive | EDANS interfere inactive
O=C(O)c1ccc2c(c1)C1C(Cl)C(Sc3ccccc3[N+](=O)[O-])CC1C(c1cccc([N+](=O)[O-])c1)N2 (configuration not stated)	none (no result: ADAM10 inh, KLK7 zymogen act, rCAG binder, ADAM17 inh)
Cc1[nH]c2ccccc2c1/C=N/O	none
CN1C(=O)NC(=O)/C(=C/c2ccc([N+](=O)[O-])s2)C1=O	none
O=C(O)c1cccc2c1NC(c1cccc([N+](=O)[O-])c1)C1CC(Sc3ccccc3[N+](=O)[O-])C(Cl)C21 (configuration not stated)	rCAG binder 76 | rCAG bind conf 92 | DNA CAG counter 74
COC1C(OC(=O)c2ccc(C)[nH]2)C(O)C(Oc2ccc3c(O)c(NC(=O)c4ccc(O)c(CC=C(C)C)c4)c(=O)oc3c2Cl)OC1(C)C (configuration not stated)	rCAG binder 77 | rCAG bind conf 89 | DNA CAG counter 70
COCCCn1c(N)c(C(=O)OC(C)COC)c2nc3ccccc3nc21 (configuration not stated)	KLK7 zymogen act 52 | KLK7 act conf 75 | EDANS interfere 71
O=C(c1ccc2c3c(cccc13)CC2)C1CCCN(Cc2ncc[nH]2)C1 (configuration not stated)	none
CN(C)[C@@H]1C(=O)C(C(N)=O)=C(O)[C@@]2(O)C(=O)C3=C(O)c4c(O)cccc4[C@@](C)(O)C3[C@H](O)C12 (some centres not stated)	rCAG binder 55 | rCAG bind conf inactive | DNA CAG counter 7.5
COCCNC(=O)c1c(N)n(Cc2ccco2)c2nc3ccccc3nc12	KLK7 zymogen act 27 | KLK7 act conf inactive | EDANS interfere inactive
COc1ccccc1CNCCc1ccc(F)cc1	none
CCOC(=O)c1c(N)n(CCN2CCCCC2)c2nc3ccccc3nc12	KLK7 zymogen act 154 | KLK7 act conf 29 | EDANS interfere 17
Cc1c2ccncc2c(C)c2c1[nH]c1ccccc12	none (no result: ADAM10 inh, KLK7 zymogen act, rCAG binder, ADAM17 inh)
CN(C)C1C(=O)C(C(N)=O)=C(O)C2(O)C(=O)C3=C(O)c4c(O)cccc4C(C)(O)C3CC12 (configuration not stated)	none (no result: ADAM10 inh, KLK7 zymogen act, rCAG binder, ADAM17 inh)
FC(F)(F)c1ccc2c(c1)NP(=S)(N1CCOCC1)c1nccn1-2 (configuration not stated)	none
c1ccc2c(c1)[nH]c1cnccc12	KLK7 zymogen act 46 | KLK7 act conf 18 | EDANS interfere 21
Cc1cccc(C)c1-n1nnnc1C(C1CC1)N1CCC2(CC1)C(=O)NCN2c1ccccc1 (configuration not stated)	none (no result: DSG3 Ab inh)
CN1C(=O)N(C)C(=O)C2(Sc3ccccc3C2=O)C1=O	KLK7 zymogen act 13 (no result: DSG3 Ab inh) | KLK7 act conf 247 | EDANS interfere 233
CCc1nccc2c1[nH]c1ccccc12	KLK7 zymogen act 46 | KLK7 act conf 47 | EDANS interfere 46
Cc1[nH]c2ccccc2c1CCN	none
Oc1ccc2c3c1OC1c4oc5ccccc5c4C[C@@]4(O)[C@@H](C2)N(CC2CC2)CC[C@]314 (some centres not stated)	none
CC(C)(C)C(=O)C(Oc1ccc(Cl)cc1)n1cncn1 (configuration not stated)	none
C[C@H](NC(=O)OCc1ccccc1)[P+](=O)O	none (no result: MPTP block, DSG3 Ab inh)
CCCN1CCC[C@@H](c2cccc(O)c2)C1	none
CCOC(=O)[C@]12Cc3cc(Cl)ccc3[C@H]1N(C1CCCCC1)C(=O)c1ccccc12	none (no result: ADAM10 inh, KLK7 zymogen act, DSG3 Ab inh, rCAG binder, ADAM17 inh)
O=C(O)c1ccccc1-c1ccc(C=C2C(=O)N(c3ccccc3)C(=S)N(c3ccccc3)C2=O)o1	rCAG binder 57 | rCAG bind conf 61 | DNA CAG counter 26
O=C1NC(=O)C(=Cc2cc3c(cc2[N+](=O)[O-])OCO3)C(=O)N1	KLK7 zymogen act 15 (no result: DSG3 Ab inh) | KLK7 act conf inactive | EDANS interfere 7.9
CN(C)[C@@H]1C(=O)C(C(N)=O)=C(O)[C@@]2(O)C(=O)C3=C(O)c4c(O)ccc(Cl)c4[C@@](C)(O)C3C[C@@H]12 (some centres not stated)	KLK7 zymogen act 25 | KLK7 act conf 17 | EDANS interfere 17
CN1C(=O)CN=C(c2ccc[nH]2)c2cc(Cl)ccc21 (tested in a mixture with another compound)	none
COc1c(OP2(=S)OCC(C)(C)CO2)cnn(C2CCCCC2)c1=O	none (no result: DSG3 Ab inh)
C[C@]12CCC3C(CC[C@H]4C[C@H](O)CC[C@]34C)C1C[C@@H](O)[C@H]2O (some centres not stated)	none (no result: DSG3 Ab inh)
Cc1nccc2c1[nH]c1ccccc12	KLK7 zymogen act 36 | KLK7 act conf 32 | EDANS interfere 36
CCCCn1c(N)c(C(=O)NCCN2CCOCC2)c2nc3ccccc3nc21	none
Cc1ccccc1-c1ccc2c(c1)C1c3c(-c4ccccc4)nnn3-c3ccccc3C(=O)N1CC2 (configuration not stated)	none (no result: DSG3 Ab inh)
O=C(NC1CN2CCC1CC2)c1cc(-c2ccc(Cl)cc2)nc2ccccc12 (configuration not stated)	none (no result: MPTP block, DSG3 Ab inh)
ClCCN(CCCl)c1ccc(-n2cnc3c(Cl)ncnc32)cc1	none
Cc1cccc(N2C(=O)NC(=O)/C(=C/c3cc4c(cc3[N+](=O)[O-])OCO4)C2=O)c1	KLK7 zymogen act 16 | KLK7 act conf 76 | EDANS interfere 76
COc1ccc(C(=O)OC2CC[C@@]3(C)C4CCC5[C@]6(O)CC(O)[C@@]7(O)C(CN8CC(C)CCC8[C@@]7(C)O)[C@]6(O)C[C@@]53O[C@]24O)cc1OC (some centres not stated)	none
O=c1[nH]c2cc(Cl)ccc2n1C1CCN(Cc2ccc(-c3nc4ccccc4nc3-c3ccccc3)cc2)CC1	none (no result: MPTP block, DSG3 Ab inh)
